Most compounds without a hit are left out; they make up all but 5.6% or so of the library.
H9c2 protect: cardioprotection against H2O2-induced cell death, primary screen, uHTS, H9c2 cells, ATPLite luminescence; H9c2 cardiomyocytes, H2O2 injury protection, 2 h; protection from H2O2 cell death, % at 20 µM; 0.63% of 360,000 active; AID 588492, 2011;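 active = compounds giving at least 50% protection of heart cells from peroxide-induced death in the single-dose screen, raw or plate-pattern-corrected value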;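 note: 0% = DMSO wells with peroxide and 100% = DMSO wells without peroxide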
PfM18AAP inh: PfM18AAP inhibitors, malaria aminopeptidase, primary screen, biochemical, QFRET, recombinant enzyme | M18 aspartyl aminopeptidase (Plasmodium falciparum 3D7) | H-Glu-NHMec fluorogenic cleavage | inhibition, % at 7.35 µM | 1.2% of 290,000 active;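 active = inhibition above the campaign mean inhibition over all tested compounds plus 3 SD, cut at about 28% in these data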;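 note: 0% = plate median of test compound wells and 100% = 2 mM ZnCl2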
PfGluPho inh: PfG6PD enzyme inhibitors, primary screen, biochemical, fluorescence intensity, uHTS; glucose-6-phosphate dehydrogenase-6-phosphogluconolactonase (Plasmodium falciparum 3D7); PfGluPho enzyme, NADPH resazurin-diaphorase fluorescence; inhibition, % at 20 µM; 0.78% of 350,000 active;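 active = inhibition reaching at least a set limit at 20 µM in the primary screen, cut at about 59% in these data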;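 note: 0% = DMSO wells with substrate and 100% = DMSO wells lacking glucose-6-phosphate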
ALR inh: inhibitors of human ALR sulfhydryl oxidase, primary screen, biochemical, H2O2 detection, HRP-luminol luminescence, single point; FAD-linked sulfhydryl oxidase ALR (Homo sapiens), P55789; purified ALR, DTT oxidation; inhibition, % (concentration not given with the values); 3.8% of 290,000 active; AID 485317, 2010;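 active = mean replicate inhibition above about 79%, with every replicate also reaching it, limit read from the data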
Target sequence (P55789 whole entry, looked up): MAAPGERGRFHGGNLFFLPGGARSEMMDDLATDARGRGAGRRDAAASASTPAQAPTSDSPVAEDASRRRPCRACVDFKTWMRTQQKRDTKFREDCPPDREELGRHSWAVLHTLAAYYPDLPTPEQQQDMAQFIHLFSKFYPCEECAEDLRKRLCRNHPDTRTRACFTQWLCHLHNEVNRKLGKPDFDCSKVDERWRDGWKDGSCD
PHOSPHO1 block: PubChem AID 1565; inhibition, % at 13.3 µM; recombinant PHOSPHO1, absorbance phosphatase assay; 1.1% of 290,000 active; Phosphoethanolamine/phosphocholine phosphatase (Homo sapiens), Q8TCT1; in the data active = inhibition above about 60%
Target sequence (Q8TCT1 whole entry, looked up): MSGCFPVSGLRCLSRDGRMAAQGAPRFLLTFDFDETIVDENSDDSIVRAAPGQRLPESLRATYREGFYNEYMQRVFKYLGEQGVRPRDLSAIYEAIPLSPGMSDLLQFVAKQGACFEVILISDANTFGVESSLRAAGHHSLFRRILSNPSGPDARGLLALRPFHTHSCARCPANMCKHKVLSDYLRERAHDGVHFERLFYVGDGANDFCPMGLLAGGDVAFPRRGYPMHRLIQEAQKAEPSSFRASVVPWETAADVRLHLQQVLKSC
Starred values were filed as active, the others as inactive.

Screening CCN1CCCc2cc(CN(CCN3CCOCC3)C(=S)Nc3ccc(OC)c(Cl)c3)ccc21 returned H9c2 protect -9, PfM18AAP inh 5, PfGluPho inh 1, ALR inh 99* and PHOSPHO1 block 11.
Screening COC(=O)c1cccc(NC(=O)CN2CCN(c3ccc(OC)cc3)CC2)c1 returned H9c2 protect -3, PfM18AAP inh 10, PfGluPho inh -4, ALR inh 88* and PHOSPHO1 block 11.
For Cc1cccc(C)c1OCc1nnc(SCC(=O)Nc2ccc(N3CCOCC3)cc2)o1 the results were H9c2 protect -6, PfM18AAP inh 4, PfGluPho inh -26, ALR inh -1 and PHOSPHO1 block 39.
Screening CN(CC(=O)NC(=O)NCc1ccccc1)CC(=O)Nc1ccc(Cl)c(Cl)c1 returned H9c2 protect -18, PfGluPho inh 16 and ALR inh -1.
Screening O=C(Nc1ccc(O)cc1)C1CCCN1S(=O)(=O)c1ccc(F)cc1 (configuration not stated) returned H9c2 protect 3, PfM18AAP inh 4, PfGluPho inh -7, ALR inh 98* and PHOSPHO1 block -7.
Screening CCC(=O)N1CCCC(C)(C(=O)Nc2ccc(C)c(C)c2)C1 (configuration not stated) returned H9c2 protect 5.
For CCOC(=O)C1=c2s/c(=C\c3ccncc3)c(=O)n2C(N)=C(C(=O)OC)C1c1ccncc1 (configuration not stated) the results were H9c2 protect 68*, PfM18AAP inh -9, PfGluPho inh 6, ALR inh 9 and PHOSPHO1 block 8.
Screening Cn1c(C(=O)Nc2ccc3c(c2)OCO3)cc2c(=O)n(C)c3ccccc3c21 returned H9c2 protect 29, PfM18AAP inh -1, PfGluPho inh 9, ALR inh -8 and PHOSPHO1 block -11.
For CCn1c(CSc2nc3ccccc3[nH]2)n[nH]c1=S the results were H9c2 protect -4, PfM18AAP inh -12, PfGluPho inh 9, ALR inh 96* and PHOSPHO1 block 45.
Cc1ccc(C)c(-n2c(-c3ccncc3)n[nH]c2=S)c1 was read as H9c2 protect 3, PfM18AAP inh 16, PfGluPho inh 24, ALR inh 46 and PHOSPHO1 block 13.
`Cc1ccc2nc(C(C)(C)C)c(Cc3cccc(Cl)c3)n2c1` gave H9c2 protect -5.
`Cc1ccc(-c2csc3nc[nH]c(=S)c23)cc1C` gave H9c2 protect 80*, PfM18AAP inh 5, PfGluPho inh 10, ALR inh 2 and PHOSPHO1 block -7.
For CCN(CC)c1ccc(/C=N/NC(=O)C2CC2)cc1 the results were H9c2 protect 0, PfM18AAP inh 15, PfGluPho inh 17, ALR inh 100* and PHOSPHO1 block 43.
Screening CN(C)c1ccc(N=C/C=C2/N(C)c3ccccc3C2(C)C)cc1 returned H9c2 protect -11, PfM18AAP inh 18, PfGluPho inh 34 and PHOSPHO1 block -7.
CCOC(=O)c1sc(NC(=O)CSc2nccn2C)nc1C was read as H9c2 protect 5, PfM18AAP inh -8, PfGluPho inh 3, ALR inh 98* and PHOSPHO1 block 22.
Screening CC1(C)Cc2c(sc3ncnc(N)c23)CO1 returned H9c2 protect -6, PfM18AAP inh 14, PfGluPho inh -9, ALR inh -7 and PHOSPHO1 block 16.
`Cc1nc(NC(=O)/C=C/c2ccccc2)sc1C(=O)Nc1ccc(Cl)cc1` gave H9c2 protect -4, PfM18AAP inh -2, PfGluPho inh -6, ALR inh -1 and PHOSPHO1 block 65*.
For CCOC(=O)N1CCN(C(=O)CCn2c(=S)[nH]c3cc(OCC)c(OCC)cc3c2=O)CC1 the results were PfM18AAP inh 9, ALR inh -1 and PHOSPHO1 block 66*.
`COC(=O)c1cc(NC(=O)Nc2cc(OC)ccc2OC)cc(C(=O)OC)c1` gave H9c2 protect 54*, PfM18AAP inh 7, PfGluPho inh 16 and PHOSPHO1 block -7.
CSc1nc2ncc3c(n2n1)CC1c2ccccc2CCN1C3=O (configuration not stated) was read as H9c2 protect 59*, PfM18AAP inh 1, PfGluPho inh -29, ALR inh 16 and PHOSPHO1 block -15.
For CCc1c(O)nc(SCC(=O)Nc2ccc3c(c2)CCC3)[nH]c1=O the results were H9c2 protect 7, PfM18AAP inh 0, PfGluPho inh -11, ALR inh 100* and PHOSPHO1 block 15.
Screening COc1ccc2c(Cl)c(C(=O)N/N=C3\CCCC(=O)C3)sc2c1 returned H9c2 protect 8, PfM18AAP inh 18, PfGluPho inh 18, ALR inh 40 and PHOSPHO1 block 28.
CCC(c1nnc(SCC(=O)Nc2cc(C)on2)o1)N(C)C (configuration not stated) was read as H9c2 protect 6, PfGluPho inh 24 and ALR inh 1.
`Cc1c(C)c2ccc(OC(C)C(=O)NC3CC(C)(C)NC(C)(C)C3)cc2oc1=O` (configuration not stated) gave H9c2 protect 7, PfM18AAP inh 6, PfGluPho inh 3, ALR inh -5 and PHOSPHO1 block 70*.
`O=C(NC(=S)N(Cc1ccccc1)c1ccccn1)C1CCCCC1` gave H9c2 protect -2, PfM18AAP inh 1, PfGluPho inh 32, ALR inh 99* and PHOSPHO1 block 16.
Screening Nc1ncc(Br)cc1N=Cc1ccccc1 returned H9c2 protect -6, PfM18AAP inh -2, PfGluPho inh 89*, ALR inh 54 and PHOSPHO1 block -4.
Screening CN1C[C@@H]2[C@@H]3C(=O)N(C)C(=O)[C@@H]3[C@](C)(C1=O)N2C(=O)c1ccccc1 returned H9c2 protect 3 and PfGluPho inh 6.
O=C(Nc1ccc(Cl)cc1)c1csc([C@@H]2O[C@H](CO)[C@@H](O)[C@H]2O)n1 was read as H9c2 protect 3.
For CCOC(=O)C1=C(Cc2ccc(Cl)cc2)C(=O)c2ccccc2C1=O the results were H9c2 protect -19, PfM18AAP inh -12, PfGluPho inh 94*, ALR inh 1 and PHOSPHO1 block -20.
Screening COc1ccccc1N1CCN(C(=O)c2cc(C)oc2C)CC1 returned H9c2 protect 13, PfM18AAP inh -5, PfGluPho inh -6 and PHOSPHO1 block 2.
For CCOc1nc2cnccc2n(CC(=O)Nc2cccc(C)c2)c1=O the results were H9c2 protect -1, PfM18AAP inh -2, PfGluPho inh 3, ALR inh 4 and PHOSPHO1 block 1.

Assay outcomes from PubChem BioAssay.
